hgDAF-12 ag: H. glycines DAF-12 receptor agonists, primary screen, cell-based, luminescence, HEK293, GAL4 fusion, UAS-luciferase. HEK293 GAL4-hgDAF12 UAS-luciferase reporter, agonist luminescence; normalized to butyrate control. activation, % at 6.8 µM. hit rate 1.8% among 370,000. AID 687014, 2013;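 active = activation above a cutoff set at the mean of all screened compounds plus 3 SD, cut at about 10% in these data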;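 note: 0% = DMSO wells and 100% = sodium butyrate wells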
DAX1 inh-1: DAX1 (NR0B1) inhibitors on StAR promoter, primary screen, cell-based, luminescence, SF-1 (NR5A1), full-length DAX-1; HEK293T StAR-luciferase reporter, SF-1/DAX-1 repression relief; inhibition, % at 6.8 µM; hit rate 1.1% among 370,000;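 active = inhibition above the mean over all tested compounds plus 3 SD, cut at about 3.6% in these data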;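 note: 0% = DAX-1 cells with DMSO and 100% = cells lacking DAX-1 with DMSO; higher inhibition means more luminescence from relief of DAX-1 repression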
Wee1 degr inh: Wee1 degradation inhibitors, primary screen, cell-based, HeLa, Wee1K328M-luciferase, luminescence; HeLa Luc-Wee1K328M stability; 100% = proteasome inhibitor MG132 effect; hit rate 1.2% among 220,000; AID 1321, 2008; reporter increase, % at 5 µM; Wee1-like protein kinase (Homo sapiens), P30291;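 active = activation above the mean of all tested compounds plus 3 SD, set per screening run, cut at about 8.8% in these data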;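 note: cells exposed to compound for 20 h before luminescence read; 0% = DMSO alone and 100% = MG132 at 30 µM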
Target sequence (P30291 whole entry K328M): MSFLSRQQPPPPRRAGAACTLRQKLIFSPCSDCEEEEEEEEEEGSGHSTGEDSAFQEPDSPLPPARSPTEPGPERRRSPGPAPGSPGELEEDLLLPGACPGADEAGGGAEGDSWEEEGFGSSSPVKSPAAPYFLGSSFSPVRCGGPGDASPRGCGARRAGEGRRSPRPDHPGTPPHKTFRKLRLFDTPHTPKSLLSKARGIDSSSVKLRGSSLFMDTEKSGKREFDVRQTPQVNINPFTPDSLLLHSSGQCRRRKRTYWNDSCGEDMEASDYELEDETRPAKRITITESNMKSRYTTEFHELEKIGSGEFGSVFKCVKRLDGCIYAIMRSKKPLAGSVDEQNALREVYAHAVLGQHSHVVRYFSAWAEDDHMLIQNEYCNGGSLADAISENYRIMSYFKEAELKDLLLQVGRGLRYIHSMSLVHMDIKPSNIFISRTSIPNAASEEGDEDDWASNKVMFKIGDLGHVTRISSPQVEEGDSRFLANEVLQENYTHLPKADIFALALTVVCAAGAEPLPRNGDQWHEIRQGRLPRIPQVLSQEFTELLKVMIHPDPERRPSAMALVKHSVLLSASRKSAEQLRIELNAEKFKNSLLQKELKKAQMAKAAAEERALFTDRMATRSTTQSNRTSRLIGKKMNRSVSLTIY
DAX1 inh-2: DAX1 (NR0B1) inhibitors, primary screen, cell-based, HEK293, Gal4-DAX1, luciferase luminescence; Nuclear receptor subfamily 0 group B member 1 (Homo sapiens), P51843; AID 504766, 2011; hit rate 0.99% among 340,000; HEK293 Gal4-DAX1 luciferase reporter; inhibition, % at 6.75 µM;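 active = inhibition above the mean over all tested compounds plus 3 SD, cut at about 4.2% in these data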;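 note: 0% = DAX1-transfected cells with DMSO and 100% = empty-vector control cells with DMSO; inhibition shows as a rise in luminescence from relieved DAX1 repression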
hcDAF12 agonist: H. contortus DAF-12 nuclear receptor activators, primary screen, cell-based, luminescence, HEK293, lit1-tk-luc reporter. HEK293 hcDAF-12 lit1-tk-luc reporter; 0% DMSO, 100% Δ7-dafachronic acid. activation, % at 6.8 µM. hit rate 1.4% among 370,000. AID 652067, 2013;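 active = activation above the mean of all tested compounds plus 3 SD, cut at about 5.5% in these data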;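 note: 100% = response to 3 µM Δ7-dafachronic acid high control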
ssDAF12 agonist: S. stercoralis DAF-12 nuclear receptor activators, primary screen, cell-based, luminescence, HEK293, GRIP1 co-expression, lit1-tk-luc. hit rate 1% among 370,000. AID 652126, 2013. activation, % at 6.8 µM. HEK293 ssDAF-12/GRIP1 lit1-tk-luc reporter; % of 3 µM dafachronic acid response. Nuclear hormone receptor DAF-12 (Strongyloides stercoralis);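 active = activation above the mean over all tested compounds plus 3 SD, cut at about 0.9% in these data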;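 note: 0% = DMSO-only wells and 100% = 3 µM delta7-dafachronic acid wells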
Wee1 degr conf: Wee1 degradation inhibitors, confirmation, cell-based, HeLa, Wee1K328M-luciferase, luminescence, triplicate. shares compounds with Wee1 degr inh. HeLa Luc-Wee1K328M degradation; vehicle 0%, proteasome-blocked wells 100%. hit rate 4% among 1,100. activation, % at 5 µM; in the data active = activation above about 8.9%
* = called active by the depositor; . = no result given. This is a sample that favours compounds with a hit; in the whole collection about 4.6% have one here.

SMILES	hgDAF-12 ag	DAX1 inh-1	Wee1 degr inh	DAX1 inh-2	hcDAF12 agonist	ssDAF12 agonist	Wee1 degr conf
Cc1c(CCOC(=O)c2ccc([N+](=O)[O-])cc2)sc[n+]1CC(=O)c1ccccc1	-4	-1	1	2	-2	-1	.
COc1cc(C)ccc1OCCCCOc1ccccc1C(C)=O	-4	-1	16*	-1	-3	-2	-2
O=C(NCCN1CCC(Cc2ccccc2)CC1)C1CCCN(S(=O)(=O)c2ccccc2)C1 (configuration not stated)	-3	-3	.	.	-4	-2	.
CNC(=O)c1ccc(-c2nc(-c3ccccc3)cs2)cc1	2	2	3	-1	-1	-1	.
CC(NCC(=O)Nc1cc(S(=O)(=O)N2CCOCC2)ccc1N1CCOCC1)c1ccco1 (configuration not stated)	1	-1	.	0	0	-1	.
CCCCN(C(=O)c1cc2c(s1)CCC2)c1c(N)n(CCC)c(=O)[nH]c1=O	0	-1	.	0	0	-1	.
CC1(C)CC(Cc2cccc(C(F)(F)F)c2)N(C(=O)OC(C)(C)C)C1 (configuration not stated)	6	0	.	0	0	-1	.
NNC(=O)c1ccc(CN2C(=O)c3cccc4cccc2c34)cc1	-4	-1	2	-1	-1	-2	.
O=[N+]([O-])c1ccc(/C=N/Nc2nc3ccccc3o2)cc1	3	0	.	0	1	-1	.
CC1CC(C)CN(C(=S)SCc2nc(N)nc(Nc3ccccc3)n2)C1 (configuration not stated)	-2	1	12*	0	-1	-2	-4
CN(C)CCC(c1ccc(Cl)cc1)c1ccccn1 (configuration not stated)	2	1	-1	0	-2	-1	.
Cc1ccc2nc(-c3ccc(NC(=O)c4ccco4)cc3)[nH]c2c1	.	.	29*	2	.	.	8
COc1cccc(C(=O)NC(=S)NCc2ccco2)c1	5	0	14*	-1	3	-1	0
COc1cc2c(cc1OC)C(Cc1ccccc1[N+](=O)[O-])=NCC2	0	-1	.	0	2	-2	.
CC(=O)c1ccc(S(=O)(=O)N2CCNC(=O)C2)cc1	-2	0	.	1	1	-1	.
C[C@H](CO)N1C[C@H](C)[C@@H](CN(C)S(=O)(=O)c2ccc(C#N)cc2)OCc2cn(nn2)CCCC1=O	2	0	.	2	1	-1	.
Cc1ccc(NC(=O)CSCC(=O)NCc2ccco2)cc1	1	0	.	0	-2	-1	.
Cc1ccsc1CN(C)C(=O)CN1C(=O)NC2(CCCCC2C)C1=O (configuration not stated)	-2	-1	.	2	-1	-1	.
CCOc1cc(/C=C/c2nc3ccccc3c(=O)[nH]2)ccc1O	6	1	.	1	2	-1	.
c1ccc(C2Nc3ccccc3-c3nc4ccccc4n32)cc1 (configuration not stated)	11*	2	15*	3	1	0	-3
CCN1CC(CNCc2cn(-c3ccc(OC)cc3)nc2-c2ccccc2Cl)CC1=O (configuration not stated)	1	0	24*	0	-2	-2	1
COCCOc1nc2ccccc2nc1C	-1	1	-2	-1	-1	-1	.
O=C(CSc1ccccc1)Nc1nccs1	6	0	3	-1	1	0	.
O=S(=O)(c1cccc2nsnc12)N1CCN(C/C=C/c2ccccc2)CC1	1	1	11*	-1	-1	-2	1
COc1ccc(-c2csc(Nc3ccc(S(N)(=O)=O)cc3)n2)cc1	-1	-1	-2	0	-1	-1	.
SMILES	hgDAF-12 ag	DAX1 inh-1	Wee1 degr inh	DAX1 inh-2	hcDAF12 agonist	ssDAF12 agonist	Wee1 degr conf
COc1ccc(/C=C/C(=O)c2oc3ccc(F)cc3c2C)cc1	.	.	-1	0	.	.	.
Cc1cc(C)c(CN2CCN(CCCn3ccc(NC(=O)OCc4ccccc4)nc3=O)CC2)c(C)c1	-2	2	.	0	1	-1	.
COc1cc(N/N=C(\C)c2ccc(N)cc2)nc(-c2ccccc2)n1	4	-1	12*	-1	1	-1	5
C=C1[C@@H](O)[C@H](Cc2ccccc2)N(Cc2ccccc2Br)S1(=O)=O	-7	-1	.	-3	-4	-2	.
Cc1ccccc1OCC(=O)OCn1nnc2ccccc2c1=O	-1	0	13*	1	-1	-1	0
O=C(/C(=C/O)N=Nc1ccccc1)c1cccs1	-3	0	11*	-1	-2	-1	2
CCOC(=O)c1cnc(SCC#N)nc1N	0	0	13*	6.9*	-2	0	-2
Cc1ccc(C)c(CNC(=O)Nc2ccccc2)c1	7	1	.	0	3	0	.
CCS(=O)(=O)c1ccc(C(=O)NC2CC2)c(Cl)c1Cl	4	0	11*	-1	0	0	2
O=C(c1ccc(NC(=O)C2(c3ccccc3)CCCC2)cc1)N1CCOCC1	-3	0	27*	.	-1	-1	-2
Cc1ccc(S(=O)(=O)N(C)[C@H]2C[C@H]3c4cc(-c5ccccc5C)ccc4CCN3C[C@H]2[C@H](C)O)cc1	5	0	.	.	-2	-1	.
C(=N\Nc1nc2ccccc2[nH]1)/c1c[nH]c2ccccc12	-4	-1	0	-2	0	-1	.

Compound activity as filed in PubChem.
